Test results published in PubChem BioAssay AID1159580 (chemical genetic matrix, 2015).
Where “and” joins values, the source holds several entries; their conditions need not be identical. Equal values may be shown once. Hit rate of the full screen: of about 5,500 compounds, about 2,000 (36%) were called active. Not shown: some 18% with an inconclusive outcome. No stated cut-off is given here; in the data, active means normalized growth mostly below about 0.91 (no sharp cut-off); inconclusive means no clear call, values can overlap the other calls; inactive means mostly above about 0.92. The list shows a part of the results.

Assay: chemical genetic growth profiling, strain panel (AID 1159580);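 further: tested at 20 µM; growth read once vehicle control cultures reached saturation at 30 °C; 1 = growth at the plate median or of vehicle wells; lower values mean less growth of the strain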
Conditions: S. cerevisiae deletion strains, growth OD

Measured: normalized growth

CCC(=O)OCC(=O)C1(OC(=O)CC)C(C)CC2C3CCC4=CC(=O)C=CC4(C)C3(Cl)C(O)CC21C (stereo unspecified)
inactive: locus YAL021C, strain ccr4, active compounds read low 0.99 | locus YAL026C, strain drs2, active compounds read low 1 | locus YAL030W, strain snc1, active compounds read low 0.999 | locus YBL061C, strain skt5, active compounds read low 0.98 | locus YBR009C, strain hhf1, active compounds read low 0.996 | locus YBR021W, strain FUR4, active compounds read low 1.04 | locus YBR023C, strain chs3, active compounds read low 0.979 | locus YBR171W, strain sec66, active compounds read low 0.963 | locus YBR229C, strain ROT2, active compounds read low 1.02 | locus YBR231C, strain swc5, active compounds read low 0.972 | locus YBR279W, strain paf1, active compounds read low 0.99 | locus YCL011C, strain gbp2, active compounds read low 1 | locus YCL016C, strain dcc1, active compounds read low 1.01 | locus YCL029C, strain bik1, active compounds read low 0.993 | locus YCL061C, strain MRC1, active compounds read low 0.991 | locus YCL069W, strain vba3, active compounds read low 0.977 | locus YCR088W, strain abp1, active compounds read low 0.993 | locus YDL005C, strain med2, active compounds read low 0.97 | locus YDL035C, strain GPR1, active compounds read low 1.03 | locus YDL040C, strain nat1, active compounds read low 0.973 | locus YDL074C, strain BRE1, active compounds read low 1.03 | locus YDL101C, strain DUN1, active compounds read low 1.01 | locus YDL185W, strain tfp1, active compounds read low 0.998 | locus YDL192W, strain arf1, active compounds read low 0.997 | locus YDR001C, strain nth1, active compounds read low 0.989 | locus YDR069C, strain doa4, active compounds read low 0.959 | locus YDR101C, strain arx1, active compounds read low 0.969 | locus YDR137W, strain rgp1, active compounds read low 0.932 | locus YDR150W, strain NUM1, active compounds read low 1.01 | locus YDR159W, strain sac3, active compounds read low 0.959 | locus YDR162C, strain NBP2, active compounds read low 1.04 | locus YDR195W, strain ref2 0.975 | locus YDR297W, strain sur2, active compounds read low 0.979 | locus YDR318W, strain mcm21, active compounds read low 0.993 | locus YDR334W, strain swr1, active compounds read low 0.991 | locus YDR335W, strain msn5, active compounds read low 0.966 | locus YDR388W, active compounds read low 0.99 | locus YDR392W, strain spt3, active compounds read low 1.03 | locus YDR502C, strain sam2, active compounds read low 0.994 | locus YEL003W, strain gim4, active compounds read low 0.973 | locus YEL037C, strain rad23, active compounds read low 0.975 | locus YEL061C, strain CIN8 (second series), active compounds read low 0.975 | locus YEL061C, strain CIN8, active compounds read low 1.01 | locus YER015W, strain faa2, active compounds read low 0.986 | locus YER016W, strain bim1, active compounds read low 0.996 | locus YER110C, active compounds read low 0.984 | locus YER111C, strain swi4, active compounds read low 0.967 | locus YER155C, strain BEM2 (second series), active compounds read low 0.995 | locus YER155C, strain BEM2, active compounds read low 1.01 | locus YER167W, strain BCK2, active compounds read low 1.02 | locus YFR010W, strain ubp6, active compounds read low 0.957 | locus YGL078C, strain dbp3, active compounds read low 0.99 | locus YGL086W, strain mad1, active compounds read low 0.989 | locus YGL167C, strain pmr1, active compounds read low 0.948 | locus YGL173C, strain kem1, active compounds read low 0.952 | locus YGL227W, strain vid30, active compounds read low 0.983 | locus YGL240W, strain doc1, active compounds read low 0.974 | locus YGL248W, strain PDE1, active compounds read low 1.02 | locus YGL253W, strain hxk2, active compounds read low 0.926 | locus YGR135W, strain pre9, active compounds read low 1 | locus YGR229C, strain SMI1, active compounds read low 1.03 | locus YGR252W, strain gcn5, active compounds read low 1.02 | locus YHR013C, strain ard1, active compounds read low 0.987 | locus YHR027C, strain rpn1, active compounds read low 0.999 | locus YHR030C, strain SLT2, active compounds read low 1.01 and 1.11 | locus YHR079C, strain IRE1 (second series), active compounds read low 0.985 | locus YHR079C, strain IRE1, active compounds read low 1.05 | locus YHR094C, strain hxt1, active compounds read low 0.989 | locus YHR129C, strain ARP1, active compounds read low 1.02 | locus YHR142W, strain chs7, active compounds read low 0.913 | locus YHR200W, strain rpn10, active compounds read low 0.99 | locus YIL066C, strain RNR3, active compounds read low 1.03 | locus YIL073C, strain SPO22, active compounds read low 1.01 | locus YIL125W, strain kgd1, active compounds read low 0.99 | locus YIR030C, strain dcg1, active compounds read low 0.984 | locus YJL092W, strain hpr5, active compounds read low 0.978 | locus YJL095W, strain BCK1 (second series), active compounds read low 0.982 | locus YJL095W, strain BCK1, active compounds read low 1.02 and 1.04 | locus YJL115W, strain asf1, active compounds read low 0.973 | locus YJL129C, strain trk1, active compounds read low 0.922 | locus YJL134W, strain LCB3, active compounds read low 1.01 | locus YJL154C, strain vps35, active compounds read low 0.965 | locus YJL164C, strain tpk1, active compounds read low 1.01 | locus YJL166W, strain qcr8, active compounds read low 0.947 | locus YJL168C, strain set2, active compounds read low 0.991 | locus YJL187C, strain SWE1 (second series), active compounds read low 1
